Screens as filed in PubChem BioAssay.
EPAC1 ag = agonists of human EPAC1. O95398. EPAC1 agonist qHTS, biochemical assay; response scale: 100% = response to 6.5 mM cAMP. Potency, µM (series often up to 154 µM), most hits filed as activators. actives 0.073% (n = 360,000); note: nearly all actives have a fitted effect of over 60% in size
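EPAC1 100 nM, Rap1B–BODIPY-GDP 250 nM, unlabeled GDP 50 uM; compound titration; 5 min RT; kinetic read ex480/em540 at 5-min intervals ×30 min; data normalized to 6.5 mM cAMP agonist control.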
TRPML1 ag = human mucolipin-1 channel agonism; Q9GZU1; TRPML1-expressing cells, Ca2+ dye fluorescence, FDSS; activation, % (test concentration not listed); actives 0.12% (n = 410,000); AID 624414; in the data active = activation above about 50%; inconclusive = mostly about 30% to 49%
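Calcium fluorescence on an FDSS kinetic reader gave the read-out. Tet-induced TRPML1-DL cells were plated overnight, dye-loaded (Ca8 with quencher, 45-90 min, room temperature, dark), then read 110 s after compound addition, and again 110 s after 4uM final 54-4 (EC80).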
EPAC1 antagonist = EPAC1 (human) antagonism; O95398; EPAC1 GEF assay, Rap1b-BODIPY-GDP exchange fluorescence; Potency, µM (doses to about 115 µM), usual class: inhibitors; actives 0.14% (n = 360,000); AID 720709; note: nearly all actives have a fitted effect of over 50% in size
EPAC2 ag = activates human EPAC2 exchange factor. Q8WZA2. EPAC2 activation, biochemical qHTS; response scale: 100% = 6.5 mM cAMP response. Potency, µM (series often up to 154 µM), actives largely listed as activators. actives 0.079% (n = 360,000). AID 720711; note: nearly all actives have a fitted effect of over 50% in size
Target sequence (Q8WZA2 whole entry, looked up): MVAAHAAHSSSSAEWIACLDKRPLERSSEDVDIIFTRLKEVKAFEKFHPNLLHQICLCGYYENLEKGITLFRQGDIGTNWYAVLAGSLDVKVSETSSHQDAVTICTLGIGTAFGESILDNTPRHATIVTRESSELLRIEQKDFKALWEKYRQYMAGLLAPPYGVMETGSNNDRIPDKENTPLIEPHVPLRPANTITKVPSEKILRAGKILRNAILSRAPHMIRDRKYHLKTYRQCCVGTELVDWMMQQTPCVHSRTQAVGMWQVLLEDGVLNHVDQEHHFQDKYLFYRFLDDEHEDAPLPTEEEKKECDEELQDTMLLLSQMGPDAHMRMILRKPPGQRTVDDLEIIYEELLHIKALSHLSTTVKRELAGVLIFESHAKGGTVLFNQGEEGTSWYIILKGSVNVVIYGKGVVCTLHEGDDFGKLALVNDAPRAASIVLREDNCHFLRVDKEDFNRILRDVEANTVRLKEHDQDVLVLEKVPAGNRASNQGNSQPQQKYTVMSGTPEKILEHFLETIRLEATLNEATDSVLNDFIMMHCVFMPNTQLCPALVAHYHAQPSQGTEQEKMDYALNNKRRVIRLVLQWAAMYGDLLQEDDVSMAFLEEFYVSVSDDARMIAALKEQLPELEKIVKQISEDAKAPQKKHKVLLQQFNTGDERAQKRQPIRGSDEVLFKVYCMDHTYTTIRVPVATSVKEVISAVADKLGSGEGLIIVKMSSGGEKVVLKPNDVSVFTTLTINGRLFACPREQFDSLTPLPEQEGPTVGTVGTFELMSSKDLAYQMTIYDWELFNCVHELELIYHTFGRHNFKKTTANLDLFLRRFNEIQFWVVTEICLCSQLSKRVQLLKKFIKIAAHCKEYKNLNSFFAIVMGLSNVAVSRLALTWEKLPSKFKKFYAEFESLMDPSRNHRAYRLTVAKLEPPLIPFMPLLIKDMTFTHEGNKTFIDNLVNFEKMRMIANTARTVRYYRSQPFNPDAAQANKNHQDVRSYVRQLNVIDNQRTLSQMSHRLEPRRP
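qHTS, titration series. 100 nM EPAC2 / 250 nM Rap1B-BODIPY-GDP / 50 uM GDP; RT; ex 480/em 540 nm, 5-min reads to 30 min. Norm. to 6.5 mM cAMP = activation.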
EPAC2 antag = EPAC2 (human) antagonism. EPAC2 GEF exchange of Rap1B-BODIPY-GDP, fluorescence. Potency, µM (highest dose often 114 µM), most hits filed as inhibitors. actives 0.18% (n = 360,000). AID 720708; note: nearly all actives have a fitted effect of over 45% in size
TRPML1 inh = inhibitors of human TRPML1 channel. AID 624415. TRPML1-inducible cells, Ca2+ dye fluorescence, FDSS; stronger effect = lower value; inhibition of EC80 agonist-evoked calcium signal. actives 0.02% (n = 390,000). activity change, negative = inhibition, % (no concentration beside the values); in the data active = activity change below about -50%; inconclusive = between about -30% and that limit;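 note: stimulus is agonist 54-4 at its EC80 concentration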
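TRPML1-DL cells, Tet-induced overnight (~16 h, 37 °C) at 1,500 cells/well, were loaded with Ca8 no-wash dye plus quencher for 45-90 min at room temperature. Compounds were pinned during FDSS kinetic reading; agonist 54-4 at EC80 (4 uM final) then added.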
Hits are given with their value; i = inactive; ? = inconclusive; nt = no result given. The list is not random: actives were taken first. Their share in the collection is about 0.4%. Unless noted, calls come from the whole dose curve; as a rule, active = well fitted curve in the direction sought with a large enough effect; inconclusive = small, poorly fitted or top-dose-only effect, or another doubt; inactive = no such curve, though single readings can be large; an effect the other way counts as inactive or inconclusive.

SMILES	EPAC1 ag	TRPML1 ag	EPAC1 antagonist	EPAC2 ag	EPAC2 antag	TRPML1 inh
CC(=O)Nc1ccc(S(=O)(=O)Nc2nccs2)cc1	i	i	i	i	i	i
C=CCC1=C/C(=C\c2c(N)n3nc(CC(=O)N4CCCC4)sc3nc2=O)C=C(OC)C1=O	i	68	?	i	i	i
CCCCCNC(=O)c1c[nH]c2ccc(S(=O)(=O)N3CCC(C)CC3)cc2c1=O	nt	i	nt	nt	nt	-50
Cc1ccc(C2=N/C(=C\c3c(C)nn(-c4ccccc4)c3N3CCCC3)C(=O)O2)cc1	i	i	i	100µM	i	i
CN(C)C=Nc1c(Br)cc(Br)c2nonc12	i	62	i	i	i	i
Cc1cc(C(Br)(Br)Br)nc2ccccc12	nt	i	nt	nt	nt	nt
N#C/C(=C\c1ccc(O)c([N+](=O)[O-])c1)c1nc2ccccc2s1	i	i	?	i	?	i
Nc1c(C(=O)c2ccccc2)sc2nsc(SCCN3CCOCC3)c12	89µM	?	i	?	i	i
O=c1oc2c3c4c(cc2c(C(F)(F)F)c1CCN1CCOCC1)CCCN4CCC3	?	91.2	i	112µM	i	i
Cc1cc(Cn2cnc3c(cnn3C(C)(C)C)c2=O)ccc1F	nt	i	nt	nt	nt	i
COc1ccc(-c2c(C#N)c(N)nc3sc(C(=O)c4ccccc4)c(N)c23)cc1	i	i	i	i	i	i
CN(C)c1ccc(/C=C2\C=Cc3ccccc32)c(Cl)c1	nt	i	nt	nt	nt	nt
Cc1ccc(/C=C2\S/C(=N/S(=O)(=O)c3cccs3)NC2=O)cc1	i	i	39.8µM	i	?	i
COc1cc2nc(NC3CCN(Cc4ccccc4)CC3)nc(N3CCCN(C)CC3)c2cc1OC	nt	i	nt	nt	nt	nt
Cc1ccc2oc(-c3ccc(NC(=O)COc4ccccc4)cc3O)nc2c1	nt	i	nt	nt	nt	nt
O=Cc1cc2c3c(c1)CCCN3CCC2	nt	i	nt	nt	nt	nt
O=C(/C=C/c1ccccc1)CC(O)(c1ccccc1)C(F)(F)C(F)F (configuration not stated)	?	59.4	i	?	i	i
CCCCCCn1c(=O)[nH]c2nc3cc(N)ccc3nc2c1=O	i	50.8	i	i	i	i
CCOC(=O)C1=C(N)c2ccccc2CC1C1CCCC1 (configuration not stated)	i	i	i	i	16µM	i
COc1cc(/C=C(\C#N)c2nc3ccccc3s2)cc([N+](=O)[O-])c1O	i	i	79µM	i	?	i
O=C(Nc1cc(S(=O)(=O)N2CCCCC2)ccc1Cl)c1ccccc1NS(=O)(=O)c1ccc(F)cc1	i	i	50.1µM	i	i	i
N#C/C(=C/c1ccc(O)c(O)c1)c1nc2ccccc2[nH]1	i	i	89.1µM	i	?	i
N#Cc1c(-c2cccs2)nc(SCc2ccc(Cl)cc2)[nH]c1=O	i	i	89.1µM	i	50.1µM	i
CCNC(=O)N1CCN(/[N+]([O-])=N/Oc2ccc([N+](=O)[O-])cc2[N+](=O)[O-])CC1	nt	i	nt	nt	nt	i
C#Cc1ccc([C@@H]2C=C(C(=O)Nc3ccccc3)O[C@H](OCC)[C@H]2CCCO)cc1	i	i	i	i	?	i
SMILES	EPAC1 ag	TRPML1 ag	EPAC1 antagonist	EPAC2 ag	EPAC2 antag	TRPML1 inh
O=S(=O)(Nc1ccccc1N1CCCCC1)c1ccc(Cl)s1	i	97.2	i	i	i	i
COc1cc(CCc2ccccc2)c(C(=O)O)c(O)c1C/C=C(/C)CCC=C(C)C	i	i	50.1µM	i	?	i
CCOC(=O)C[C@H]1c2cc(F)ccc2S(=O)(=O)N1Cc1cc(OC)c(OC)c(OC)c1	nt	i	nt	nt	nt	nt
CCN(CC)c1ccccc1/C=C/[n+]1ccc(CCCCI)c2ccccc21	nt	i	nt	nt	nt	nt
Cc1ccc(NC(=O)c2cc3ccccc3oc2=N)cc1	i	i	i	i	i	i
C#CCOCCOCCOCCNc1nc(N2CCN(C(=O)CCCCCCCCCCNC(=O)[C@H](CO)n3cc(CCCSC)nn3)CC2)nc(N2CCN(C(=O)CCCCCCCCCCNC(=O)[C@H](CCCN=C(N)N)n3cc(C[C@@H](C)CC)nn3)CC2)n1	i	i	56µM	i	?	i
CCOc1ccc(N2C(=O)/C(=C/c3ccccc3)N=C2SC)cc1	i	i	i	i	i	i
COc1cc(OC)c2c(O)c3c(c(-c4c5c(c(O)c6c(OC)cc(OC)cc46)CO[C@@H](C)[C@H]5O)c2c1)[C@H](O)[C@H](C)OC3	i	i	35.5µM	i	i	i
CC(C)(C)CC(C)(C)N=C1Nc2ccc(Cl)cc2NC12C[C@H]1CCC(=O)N3CC[C@@H](C2)[C@@H]13 (some centres not stated)	nt	i	nt	nt	nt	nt
CCOc1cccc(C(=O)Nc2ccc3oc(Cc4ccc(Cl)cc4)nc3c2)c1	i	i	i	7.9µM	i	i
CC1(C)c2ccccc2N(CC(N)=O)C12C=Cc1ccccc1O2 (configuration not stated)	i	i	i	i	18µM	i
CC(C)(C)n1ncc2c(=O)n(Cc3ccc(Cl)c(F)c3)cnc21	nt	i	nt	nt	nt	i
CCCCN(CCCC)c1ccc(Cn2ccc3ccccc32)cc1	nt	i	nt	nt	nt	nt
CCOc1ccccc1N(CC(=O)N1CCOCC1)S(=O)(=O)c1ccc(SC)cc1	i	105	i	i	i	i
CN(C)c1ccc(C(I)C(I)c2ccnc3ccccc23)cc1 (configuration not stated)	nt	i	nt	nt	nt	nt
N#CC(C(=O)NCc1ccco1)c1nc2ccccc2nc1N1CCOCC1 (configuration not stated)	i	i	79µM	i	?	i
COc1cc2cc(Oc3ccc4ccc(=O)oc4c3)c(=O)oc2cc1OC(C)=O	i	nt	i	i	i	nt
CCOc1cc(/C=C2\CCCc3c2nc2ccccc2c3C(=O)O)ccc1OC	100µM	77.7	i	100µM	i	i
O=C1CCc2cc(NS(=O)(=O)c3ccc([N+](=O)[O-])cc3)cc3c2N1CC3	79µM	i	i	i	i	i
CN(C)c1ccc(/C=C/c2nc3ccccc3c(=O)n2-c2ccc(C(=O)O)cc2)cc1	63µM	64	i	i	i	i
O=C(Nc1cc(S(=O)(=O)N2CCCCC2)ccc1O)c1ccccc1NS(=O)(=O)c1ccc(F)cc1	i	i	?	i	?	i
CCCN1C(=O)c2cccc3c(N4CCCCC4)ccc(c23)C1=O	?	i	i	100µM	i	i
CCCCNc1ccc2c3c(cccc13)C(=O)N(CCCC)C2=O	79.4µM	109.8	i	100µM	i	i
O=C(Nc1ccc2nc(-c3ccco3)c(-c3ccco3)nc2c1)N1CCCCCC1	i	i	40µM	i	i	i
CCOC(=O)C1CCN(C(=O)Nc2ccc3nc(-c4ccco4)c(-c4ccco4)nc3c2)CC1	i	i	?	i	i	i
O=C(Nc1nc2ccc(Cl)cc2s1)C1CCCO1 (configuration not stated)	i	i	i	7.94µM	i	i
Cc1ccc(CN2[C@H]3CCCC[C@@H]3OCCS2(=O)=O)cc1	nt	i	nt	nt	nt	nt
COC(=O)C1=CN(Cc2ccc(OC)c(OC)c2)C=C(C(=O)OC)C1c1cccc(F)c1	i	i	i	i	?	i
Cc1ccc(N2CC(NC(=O)c3ccc(S(=O)(=O)N(C)C)cc3)CC2=O)cc1C (configuration not stated)	nt	i	nt	nt	nt	i
C/C(=N\Nc1ccc([N+](=O)[O-])cc1[N+](=O)[O-])c1ccc(-n2nncc2C(C)(C)C)cc1	i	76	i	i	i	i
